The record followed here is ChEMBL document CHEMBL1961873, “Compounds: GSK PKIS; Assays: Nanosyn kinase panel” (2012).

Structures are written as SMILES.

Assay [1] concerns the target T1, Serine/threonine-protein kinase TBK1 (Homo sapiens) (UniProt Q9UHD2).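 Further: values are mean inhibition of TBK1, screened as part of the GSK published kinase inhibitor set.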
T1 sequence (whole entry): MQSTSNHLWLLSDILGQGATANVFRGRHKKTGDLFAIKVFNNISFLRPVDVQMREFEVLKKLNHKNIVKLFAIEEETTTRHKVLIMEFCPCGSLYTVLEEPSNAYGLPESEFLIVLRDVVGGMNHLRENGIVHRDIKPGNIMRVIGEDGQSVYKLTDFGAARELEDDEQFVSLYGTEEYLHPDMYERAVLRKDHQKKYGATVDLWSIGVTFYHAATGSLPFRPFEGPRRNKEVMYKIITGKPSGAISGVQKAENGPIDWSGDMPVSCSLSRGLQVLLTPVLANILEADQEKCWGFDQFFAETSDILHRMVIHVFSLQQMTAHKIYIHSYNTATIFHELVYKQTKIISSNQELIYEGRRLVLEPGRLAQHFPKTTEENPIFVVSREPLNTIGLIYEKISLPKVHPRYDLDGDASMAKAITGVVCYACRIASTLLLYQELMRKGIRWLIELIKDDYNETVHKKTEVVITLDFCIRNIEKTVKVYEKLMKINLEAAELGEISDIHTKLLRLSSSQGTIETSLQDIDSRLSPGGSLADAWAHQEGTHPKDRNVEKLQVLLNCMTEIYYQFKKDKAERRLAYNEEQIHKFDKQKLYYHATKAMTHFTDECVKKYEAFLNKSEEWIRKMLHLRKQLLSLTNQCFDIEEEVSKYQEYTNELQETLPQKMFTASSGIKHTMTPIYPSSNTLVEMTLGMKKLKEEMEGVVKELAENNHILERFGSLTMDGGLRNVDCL
Conditions: at 1 µM.

The target in assay [2] is T2, Testis-specific serine/threonine-protein kinase 1 (Homo sapiens) (UniProt Q9BXA7).
T2 sequence (whole entry): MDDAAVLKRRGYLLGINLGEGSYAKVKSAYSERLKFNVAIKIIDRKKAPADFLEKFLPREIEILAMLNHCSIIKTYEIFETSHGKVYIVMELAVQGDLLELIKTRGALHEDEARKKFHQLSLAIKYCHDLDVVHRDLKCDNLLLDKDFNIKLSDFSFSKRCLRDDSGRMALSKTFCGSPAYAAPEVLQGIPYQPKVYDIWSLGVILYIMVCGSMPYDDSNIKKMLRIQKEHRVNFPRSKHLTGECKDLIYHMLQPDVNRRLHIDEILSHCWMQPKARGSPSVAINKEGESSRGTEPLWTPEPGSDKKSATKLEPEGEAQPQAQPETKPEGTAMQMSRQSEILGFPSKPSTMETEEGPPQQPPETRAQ
Particulars: at 0.1 µM.

Assay [3] concerns the target T2, Testis-specific serine/threonine-protein kinase 1 (Homo sapiens). Particulars: at 1 µM.
For assay [4], the target named is T3, Testis-specific serine/threonine-protein kinase 2 (Homo sapiens) (UniProt Q96PF2).
T3 sequence (whole entry): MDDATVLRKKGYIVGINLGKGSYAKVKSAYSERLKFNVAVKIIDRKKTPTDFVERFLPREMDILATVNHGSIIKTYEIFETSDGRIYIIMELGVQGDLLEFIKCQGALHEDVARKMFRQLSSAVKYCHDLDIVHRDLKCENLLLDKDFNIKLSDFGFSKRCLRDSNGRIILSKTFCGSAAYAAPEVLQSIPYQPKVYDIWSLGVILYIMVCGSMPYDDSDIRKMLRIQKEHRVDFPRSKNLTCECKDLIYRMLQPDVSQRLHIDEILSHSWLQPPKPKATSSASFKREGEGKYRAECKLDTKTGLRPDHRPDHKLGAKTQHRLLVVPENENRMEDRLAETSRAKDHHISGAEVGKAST
Conditions: at 0.1 µM.

Assay [5] addresses T3, Testis-specific serine/threonine-protein kinase 2 (Homo sapiens). Conditions: at 1 µM.
Assay [6] addresses Casein kinase I isoform alpha (Homo sapiens) (UniProt P48729). Particulars: at 0.1 µM.
For assay [7] the target is unchanged. Conditions: at 1 µM.
In assay [8] the target is Casein kinase I isoform gamma-1 (Homo sapiens) (UniProt Q9HCP0). Particulars: at 0.1 µM.
Assay [9] has the same target. Particulars: at 1 µM.
In assay [10] the target is Casein kinase I isoform gamma-2 (Homo sapiens) (UniProt P78368). Conditions: at 0.1 µM.
The target is the same in assay [11]. Particulars: at 1 µM.
Assay [12] concerns the target Casein kinase I isoform gamma-3 (Homo sapiens) (UniProt Q9Y6M4). Particulars: at 0.1 µM.
Assay [13] shares this target. Conditions: at 1 µM.
For assay [14], the target named is Cyclin-dependent kinase 1 (Homo sapiens) (UniProt P06493). Conditions: at 0.1 µM.
For assay [15] the target is unchanged. Conditions: at 1 µM.
Assay [16] deals with Cyclin-dependent kinase 2 (Homo sapiens) (UniProt P24941). Conditions: at 0.1 µM.
Assay [17] has the same target. Particulars: at 1 µM.
Assay [18] has the same target. Conditions: at 0.1 µM. The source holds these as a separate data set.
Assay [19] has the same target. Conditions: at 1 µM. This is another data set of the same source.
Assay [20] has as its target CDK3/Cyclin E (Homo sapiens) (UniProt P24864+Q00526). Conditions: at 0.1 µM.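 Further: reported percentages are mean inhibition values.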

CDK3/Cyclin E (Homo sapiens), sequence (P24864 whole entry, looked up): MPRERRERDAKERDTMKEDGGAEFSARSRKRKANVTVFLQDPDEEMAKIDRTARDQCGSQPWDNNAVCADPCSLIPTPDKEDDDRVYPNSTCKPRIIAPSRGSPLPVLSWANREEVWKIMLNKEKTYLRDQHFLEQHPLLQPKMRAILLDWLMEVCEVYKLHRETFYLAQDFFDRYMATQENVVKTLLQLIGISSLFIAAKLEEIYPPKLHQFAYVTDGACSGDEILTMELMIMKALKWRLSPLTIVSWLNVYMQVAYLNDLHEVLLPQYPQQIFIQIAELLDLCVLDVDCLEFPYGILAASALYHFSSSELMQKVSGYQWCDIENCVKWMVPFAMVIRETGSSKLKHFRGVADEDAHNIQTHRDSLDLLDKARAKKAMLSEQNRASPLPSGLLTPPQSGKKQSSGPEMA
CDK3/Cyclin E (Homo sapiens), sequence (Q00526 whole entry, looked up): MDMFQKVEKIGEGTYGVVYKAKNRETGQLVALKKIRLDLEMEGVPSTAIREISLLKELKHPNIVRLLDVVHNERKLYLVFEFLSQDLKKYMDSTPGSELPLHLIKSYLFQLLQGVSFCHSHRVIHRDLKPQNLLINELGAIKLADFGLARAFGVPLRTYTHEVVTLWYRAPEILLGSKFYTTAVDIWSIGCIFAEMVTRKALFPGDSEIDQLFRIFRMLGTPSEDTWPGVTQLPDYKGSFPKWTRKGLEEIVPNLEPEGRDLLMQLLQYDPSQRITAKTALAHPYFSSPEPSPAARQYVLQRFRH
Casein kinase I isoform gamma-1 (Homo sapiens), sequence (Q9HCP0 whole entry, looked up, canonical isoform): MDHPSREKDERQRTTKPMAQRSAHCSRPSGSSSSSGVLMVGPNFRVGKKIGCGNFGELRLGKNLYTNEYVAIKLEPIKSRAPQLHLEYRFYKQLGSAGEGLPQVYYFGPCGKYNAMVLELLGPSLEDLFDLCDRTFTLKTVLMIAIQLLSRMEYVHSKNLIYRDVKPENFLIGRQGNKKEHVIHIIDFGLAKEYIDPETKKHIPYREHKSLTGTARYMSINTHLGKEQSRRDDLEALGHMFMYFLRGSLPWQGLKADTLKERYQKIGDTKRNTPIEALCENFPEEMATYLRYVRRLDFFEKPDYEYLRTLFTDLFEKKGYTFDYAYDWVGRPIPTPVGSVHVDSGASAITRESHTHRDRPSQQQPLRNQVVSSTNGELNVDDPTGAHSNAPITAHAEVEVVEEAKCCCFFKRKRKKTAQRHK
Casein kinase I isoform gamma-2 (Homo sapiens), sequence (P78368 whole entry, looked up, canonical isoform): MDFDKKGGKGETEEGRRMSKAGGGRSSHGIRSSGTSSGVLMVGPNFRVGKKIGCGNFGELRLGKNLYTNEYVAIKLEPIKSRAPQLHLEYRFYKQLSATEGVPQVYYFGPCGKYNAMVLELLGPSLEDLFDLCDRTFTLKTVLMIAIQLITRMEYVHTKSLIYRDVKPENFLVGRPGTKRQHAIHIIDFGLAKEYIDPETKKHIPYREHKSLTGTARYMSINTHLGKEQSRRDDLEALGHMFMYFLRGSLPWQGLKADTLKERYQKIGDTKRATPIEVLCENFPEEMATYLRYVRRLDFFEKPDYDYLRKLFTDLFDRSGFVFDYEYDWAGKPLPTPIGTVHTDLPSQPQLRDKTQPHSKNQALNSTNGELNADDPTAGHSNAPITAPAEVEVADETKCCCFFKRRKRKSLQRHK
Casein kinase I isoform alpha (Homo sapiens), sequence (P48729 2-337 limits assumed): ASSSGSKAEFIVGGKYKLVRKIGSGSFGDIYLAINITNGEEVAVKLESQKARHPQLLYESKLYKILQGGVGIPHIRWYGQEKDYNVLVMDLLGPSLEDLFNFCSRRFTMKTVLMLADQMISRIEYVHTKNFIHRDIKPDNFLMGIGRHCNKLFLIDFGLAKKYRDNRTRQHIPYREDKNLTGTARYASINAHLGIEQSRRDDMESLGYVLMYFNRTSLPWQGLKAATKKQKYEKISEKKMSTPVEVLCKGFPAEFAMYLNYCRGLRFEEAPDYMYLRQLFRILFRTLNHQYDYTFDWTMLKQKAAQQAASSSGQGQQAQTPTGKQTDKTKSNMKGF
Cyclin-dependent kinase 1 (Homo sapiens), sequence (P06493 whole entry, looked up): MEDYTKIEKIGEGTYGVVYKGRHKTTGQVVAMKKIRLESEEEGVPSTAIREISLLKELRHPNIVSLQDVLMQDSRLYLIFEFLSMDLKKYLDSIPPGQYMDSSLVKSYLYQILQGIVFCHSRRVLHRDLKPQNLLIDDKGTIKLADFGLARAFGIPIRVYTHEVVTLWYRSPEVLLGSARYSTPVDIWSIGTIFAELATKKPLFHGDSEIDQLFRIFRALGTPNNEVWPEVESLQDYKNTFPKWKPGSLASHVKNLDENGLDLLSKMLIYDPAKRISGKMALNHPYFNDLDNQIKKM
Casein kinase I isoform gamma-3 (Homo sapiens), sequence (Q9Y6M4 whole entry, looked up, canonical isoform): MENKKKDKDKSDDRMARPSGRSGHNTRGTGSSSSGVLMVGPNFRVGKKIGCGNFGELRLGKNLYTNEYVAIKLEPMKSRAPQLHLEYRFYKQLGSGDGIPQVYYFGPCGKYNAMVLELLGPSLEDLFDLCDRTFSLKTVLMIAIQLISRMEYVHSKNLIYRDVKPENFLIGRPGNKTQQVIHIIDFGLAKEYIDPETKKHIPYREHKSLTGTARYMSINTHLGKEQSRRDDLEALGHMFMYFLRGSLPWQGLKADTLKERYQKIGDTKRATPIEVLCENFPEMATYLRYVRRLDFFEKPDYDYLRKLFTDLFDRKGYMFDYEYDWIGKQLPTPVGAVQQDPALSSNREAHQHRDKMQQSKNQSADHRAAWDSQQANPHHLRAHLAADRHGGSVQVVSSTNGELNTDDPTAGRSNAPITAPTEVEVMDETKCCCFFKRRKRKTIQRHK

A word on the inhibition: it is the change of the read-out against control, counted positive when it falls. For `O=C(Nc1ccc(Oc2ccc3[nH]c(NC(=O)c4ccco4)nc3c2)cc1)Nc1cc(C(F)(F)F)ccc1F`, the inhibition is 0.97% in assay [1]; 0.73% in assay [2]; 0.2% in assay [3]; 0.45% in assay [4]; -0.72% in assay [5]; 0.72% in assay [6]. Also, the inhibition was 1.23% in assay [7]; -3.78% in assay [8]; -2.12% in assay [9]; -4.05% in [10]; -2.38% in assay [11]; -2.82% in assay [12]. Further, the inhibition in assay [13] is -2.32%; in assay [14] it was -5.04%; in assay [15], -3.69%; in assay [16] it was -3.1%; in assay [17], 3.18%; in [18], -4.34%. Besides, the inhibition in assay [19] is -4%; in assay [20] it was -0.43%.
For the compound `COc1ccc2ncnc(Nc3ccc(OCc4ccccc4)cc3)c2c1`, the inhibition in [1] came out at 1.27%; in [2] it was 1.95%; in assay [3], 3.16%; in [4] it was 0.6%; in assay [5], 2.34%; in assay [6], 6.26%. Also, the inhibition in assay [7] is 8.76%; in assay [8] it was 1.48%; in assay [9], 2.76%; in assay [10], 1.66%; in assay [11], 2.03%; in assay [12], -0.66%. Also, the inhibition in [13] was 1.41%; in assay [14], 0.67%; in [15], 1.75%; in [16], 1.36%; in [17], -4.84%; in [18], 0.4%. The inhibition in assay [19] was 1.13%; in assay [20] it was 1.69%.
`c1ccc(Nc2ncc(-c3ccccc3)o2)cc1`: the inhibition in [1] was determined as 5.74%; in assay [2], 5.73%; in [3], 6.03%; in assay [4] it was 2.44%; in assay [5], 3.66%; in assay [6], 4.02%. For the same compound, the inhibition in assay [7] came out at 7.73%; in assay [8], 3.94%; in assay [9] it was 5.22%; in assay [10], 3.32%; in assay [11] it was 5.31%; in assay [12] it was 4.05%. Besides, the inhibition is 4.99% in assay [13]; 2.77% in assay [14]; 4.54% in assay [15]; 3.79% in assay [16]; 10.5% in [17]; 3.46% in assay [18]. Further, the inhibition is 12.3% in assay [19] and 0.23% in assay [20].
`COc1cc2ncnc(Nc3ccc(C)c(O)c3)c2cc1OC`: the inhibition in [1] turned out to be 5.95%; in [2], 3.91%; in assay [3] it was 3.21%; in assay [4], 1.77%; in [5], 2.03%; in [6], 4.56%. In addition, the inhibition in [7] amounted to 5.91%; in assay [8], 4.01%; in assay [9] it was 4.87%; in assay [10], 4.2%; in assay [11], 4.75%; in [12] it was 1.97%. The inhibition turned out to be 4.02% in assay [13]; 0.59% in [14]; 4.09% in assay [15]; 1.34% in assay [16]; 1.09% in assay [17]; 4.69% in [18]. The inhibition in assay [19] turned out to be 6.24%; in [20], 4.08%.
As to `Cc1ccc(O)cc1Nc1ccnc2ccc(S(C)(=O)=O)cc12`, the inhibition in assay [1] is 9.14%; in assay [2], 3.95%; in [3] it was 4.63%; in [4] it was 2.41%; in assay [5], 3.33%; in assay [6], 11.9%. Besides, the inhibition in [7] was determined as 43.8%; in assay [8] it was 4.05%; in assay [9] it was 7.45%; in [10], 4.13%; in [11], 6.1%; in assay [12], 3.71%. In addition, the inhibition in assay [13] was 9.28%; in [14], 1.72%; in assay [15], -1.86%; in [16] it was 2.82%; in assay [17], 4.49%; in assay [18], 4.22%. Besides, the results for the inhibition in assay [19] and in assay [20] were 4.92% and 2.71%, respectively.
For `CCOc1nccc2c1nc(-c1nonc1N)n2CC`, the inhibition in [1] was found to be 6.01%; in assay [2], 3.94%; in [3], 4.63%; in [4], 2.77%; in assay [5], 4.45%; in [6] it was 3.85%. Also, the inhibition in assay [7] amounted to 2.28%; in [8] it was 2.65%; in [9], 1.76%; in [10] it was 1.95%; in assay [11], 1.13%; in assay [12] it was 1.1%. For the same compound, the inhibition came to 0.56% in [13]; 0.5% in [14]; 2.69% in assay [15]; 0.81% in assay [16]; 2.63% in [17]; 2.66% in assay [18]. Besides, the inhibition in assay [19] amounted to 5.12%; in assay [20] it was 2.48%.
Regarding `C[C@@H](Oc1cc(-n2cnc3ccc(OC[C@@H](O)CO)cc32)sc1C(N)=O)c1ccccc1Cl`, the inhibition was -0.29% in [1]; 0.57% in [2]; 1.14% in [3]; -0.99% in assay [4]; 0.82% in assay [5]; 2.6% in [6]. Besides, the inhibition was 3.43% in assay [7]; -1.5% in assay [8]; 2.39% in [9]; -1.3% in assay [10]; -0.43% in assay [11]; -1.73% in assay [12]. For the same compound, the inhibition is 1.34% in assay [13]; 0.5% in [14]; 3.21% in assay [15]; 1.64% in [16]; 2.63% in assay [17]; -2.32% in assay [18]. In addition, the values for the inhibition in assay [19] and in assay [20] were 3.99% and 1.36%, respectively.
